In PubChem BioAssay AID1159580 (chemical genetic matrix, 2015):
Where “and” joins values, the source holds several entries; their conditions need not be identical. Equal values may be shown once. Hit rate of the full screen: of about 5,500 compounds, about 2,000 (36%) were called active. Not shown: some 18% with an inconclusive outcome. Cut-off read from the data, not from the text of the source: active = normalized growth mostly below about 0.91 (no sharp cut-off); inconclusive = no clear call, values can overlap the other calls; inactive = mostly above about 0.92. The list shows a part of the results.

Assay: chemical genetic growth profiling, strain panel (AID 1159580);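 note: tested at 20 µM; growth read once vehicle control cultures reached saturation at 30 °C; 1 = growth at the plate median or of vehicle wells; lower values mean less growth of the strain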
Conditions: S. cerevisiae deletion strains, growth OD

Measured: normalized growth

CC1(C)C2CC[C@]3(C)C(C(=O)C=C4[C@@H]5C[C@@](C)(C(=O)O)CC[C@]5(C)CC[C@]43C)[C@@]2(C)CC[C@@H]1O (stereo not given in full)
inactive: locus YAL013W, strain DEP1, stronger effect = lower value 1.02 | locus YAL021C, strain ccr4, stronger effect = lower value 1.02 | locus YAL026C, strain drs2, stronger effect = lower value 0.999 | locus YAL030W, strain snc1, stronger effect = lower value 1 | locus YBL061C, strain skt5, stronger effect = lower value 1.02 | locus YBR009C, strain hhf1, stronger effect = lower value 0.93 | locus YBR021W, strain FUR4, stronger effect = lower value 0.961 | locus YBR023C, strain chs3, stronger effect = lower value 1.02 | locus YBR171W, strain sec66, stronger effect = lower value 1 | locus YBR229C, strain ROT2, stronger effect = lower value 1.06 | locus YBR231C, strain swc5, stronger effect = lower value 1.08 | locus YBR279W, strain paf1, stronger effect = lower value 1.03 | locus YCL011C, strain gbp2, stronger effect = lower value 0.988 | locus YCL016C, strain dcc1, stronger effect = lower value 1.03 | locus YCL029C, strain bik1, stronger effect = lower value 0.956 | locus YCL069W, strain vba3, stronger effect = lower value 1 | locus YCR088W, strain abp1, stronger effect = lower value 1.02 | locus YDL005C, strain med2, stronger effect = lower value 1.01 | locus YDL035C, strain GPR1, stronger effect = lower value 0.873 | locus YDL040C, strain nat1, stronger effect = lower value 1.03 | locus YDL074C, strain BRE1, stronger effect = lower value 1.02 | locus YDL101C, strain DUN1, stronger effect = lower value 1.02 | locus YDL185W, strain tfp1, stronger effect = lower value 1.04 | locus YDL192W, strain arf1, stronger effect = lower value 0.996 | locus YDR001C, strain nth1, stronger effect = lower value 1.01 | locus YDR069C, strain doa4, stronger effect = lower value 1 | locus YDR101C, strain arx1, stronger effect = lower value 0.98 | locus YDR137W, strain rgp1, stronger effect = lower value 0.879 | locus YDR159W, strain sac3, stronger effect = lower value 0.908 | locus YDR162C, strain NBP2, stronger effect = lower value 0.986 | locus YDR195W, strain ref2 1.07 | locus YDR297W, strain sur2, stronger effect = lower value 0.978 | locus YDR318W, strain mcm21, stronger effect = lower value 0.997 | locus YDR334W, strain swr1, stronger effect = lower value 0.964 | locus YDR335W, strain msn5, stronger effect = lower value 1.01 | locus YDR388W, stronger effect = lower value 1.01 | locus YDR392W, strain spt3, stronger effect = lower value 1.02 | locus YDR502C, strain sam2, stronger effect = lower value 0.968 | locus YEL003W, strain gim4, stronger effect = lower value 0.932 | locus YEL037C, strain rad23, stronger effect = lower value 1 | locus YEL061C, strain CIN8 (second series), stronger effect = lower value 1.01 | locus YER015W, strain faa2, stronger effect = lower value 1.02 | locus YER016W, strain bim1, stronger effect = lower value 1.01 | locus YER110C, stronger effect = lower value 1.04 | locus YER111C, strain swi4, stronger effect = lower value 1.03 | locus YER155C, strain BEM2 (second series), stronger effect = lower value 1.13 | locus YER155C, strain BEM2, stronger effect = lower value 1.06 | locus YER167W, strain BCK2, stronger effect = lower value 1.07 | locus YFR010W, strain ubp6, stronger effect = lower value 0.943 | locus YGL086W, strain mad1, stronger effect = lower value 1.01 | locus YGL167C, strain pmr1, stronger effect = lower value 0.996 | locus YGL227W, strain vid30, stronger effect = lower value 1.02 | locus YGL240W, strain doc1, stronger effect = lower value 0.986 | locus YGL248W, strain PDE1, stronger effect = lower value 0.985 | locus YGL253W, strain hxk2, stronger effect = lower value 1.02 | locus YGR078C, strain PAC10, stronger effect = lower value 1.02 | locus YGR135W, strain pre9, stronger effect = lower value 0.981 | locus YGR252W, strain gcn5, stronger effect = lower value 0.833 | locus YHR013C, strain ard1, stronger effect = lower value 1.1 | locus YHR027C, strain rpn1, stronger effect = lower value 0.956 | locus YHR030C, strain SLT2, stronger effect = lower value 1.07 and 0.991 | locus YHR079C, strain IRE1 (second series), stronger effect = lower value 1.02 | locus YHR079C, strain IRE1, stronger effect = lower value 0.973 | locus YHR094C, strain hxt1, stronger effect = lower value 1.03 | locus YHR129C, strain ARP1, stronger effect = lower value 1.07 | locus YHR142W, strain chs7, stronger effect = lower value 1.01 | locus YHR200W, strain rpn10, stronger effect = lower value 1.03 | locus YIL066C, strain RNR3, stronger effect = lower value 1.03 | locus YIL073C, strain SPO22, stronger effect = lower value 0.956 | locus YIL125W, strain kgd1, stronger effect = lower value 1.01 | locus YIR030C, strain dcg1, stronger effect = lower value 1.01 | locus YJL092W, strain hpr5, stronger effect = lower value 1.02 | locus YJL095W, strain BCK1 (second series), stronger effect = lower value 1.02 | locus YJL095W, strain BCK1, stronger effect = lower value 0.971 and 0.979 | locus YJL115W, strain asf1, stronger effect = lower value 1.01 | locus YJL129C, strain trk1, stronger effect = lower value 1.04 | locus YJL134W, strain LCB3, stronger effect = lower value 1.05 | locus YJL154C, strain vps35, stronger effect = lower value 1.01 | locus YJL164C, strain tpk1, stronger effect = lower value 0.946 | locus YJL166W, strain qcr8, stronger effect = lower value 0.974 | locus YJL168C, strain set2, stronger effect = lower value 1.03 | locus YJL187C, strain SWE1 (second series), stronger effect = lower value 1 | locus YJR043C, strain POL32, stronger effect = lower value 0.99 | locus YJR066W, strain TOR1, stronger effect = lower value 0.953 | locus YJR075W, strain HOC1, stronger effect = lower value 1.04 | locus YKL160W, strain elf1, stronger effect = lower value 1.01 | locus YKL190W, strain CNB1, stronger effect = lower value 1.08 | locus YKR001C, strain vps1, stronger effect = lower value 0.992 | locus YKR026C, strain gcn3, stronger effect = lower value 1.02 | locus YKR091W, strain srl3, stronger effect = lower value 1.01 | locus YLL001W, strain dnm1, stronger effect = lower value 0.952 | locus YLL026W, stronger effect = lower value 1.01 | locus YLL041C, strain sdh2, stronger effect = lower value 1.03 | locus YLR027C, strain aat2, stronger effect = lower value 1 | locus YLR039C, strain RIC1, stronger effect = lower value 1.03 | locus YLR058C, strain SHM2, stronger effect = lower value 1.01 | locus YLR102C, strain apc9, stronger effect = lower value 1.03 | locus YLR113W, strain HOG1, stronger effect = lower value 0.974 | locus YLR221C, strain rsa3, stronger effect = lower value 0.918 | locus YLR258W, strain gsy2, stronger effect = lower value 1 | locus YLR262C, strain YPT6 (second series), stronger effect = lower value 0.88 | locus YLR262C, strain YPT6, stronger effect = lower value 0.933 | locus YLR268W, strain sec22, stronger effect = lower value 0.953 | locus YLR320W, strain mms22, stronger effect = lower value 0.941 | locus YLR330W, strain CHS5, stronger effect = lower value 1.06 | locus YLR342W, strain FKS1 (second series), stronger effect = lower value 0.977 | locus YLR342W, strain FKS1, stronger effect = lower value 0.961 | locus YLR357W, strain rsc2, stronger effect = lower value 1.08 | locus YLR370C, strain arc18, stronger effect = lower value 1.04 | locus YLR371W, strain rom2, stronger effect = lower value 1.04 | locus YLR384C, strain iki3, stronger effect = lower value 1.03 | locus YLR418C, strain cdc73, stronger effect = lower value 0.991 | locus YML016C, strain PPZ1, stronger effect = lower value 1.05 | locus YML032C, strain rad52, stronger effect = lower value 0.973 | locus YML120C, strain ndi1, stronger effect = lower value 0.933 | locus YML124C, strain tub3, stronger effect = lower value 1.03 | locus YMR058W, strain fet3, stronger effect = lower value 0.983 | locus YMR078C, strain ctf18, stronger effect = lower value 1.04 | locus YMR129W, stronger effect = lower value 1.02 | locus YMR205C, strain PFK2, stronger effect = lower value 0.99 | locus YMR223W, strain ubp8, stronger effect = lower value 0.978 | locus YMR231W, strain pep5, stronger effect = lower value 0.99 | locus YMR307W, strain GAS1, stronger effect = lower value 0.902 | locus YNL067W, strain RPL9B, stronger effect = lower value 0.987 | locus YNL071W, strain lat1, stronger effect = lower value 0.996 | locus YNL128W, strain TEP1, stronger effect = lower value 1.05 | locus YNL153C, strain GIM3, stronger effect = lower value 0.982 | locus YNL183C, strain NPR1, stronger effect = lower value 0.933 | locus YNL209W, strain ssb2, stronger effect = lower value 1.03 | locus YNL233W, strain BNI4, stronger effect = lower value 0.992 | locus YNL248C, strain rpa49, stronger effect = lower value 1.01 | locus YNL250W, strain rad50, stronger effect = lower value 0.998 | locus YNL271C, strain bni1, stronger effect = lower value 0.994 | locus YNL298W, strain CLA4, stronger effect = lower value 0.942 | locus YNL307C, strain MCK1, stronger effect = lower value 1.03 | locus YNL322C, strain KRE1 (second series), stronger effect = lower value 0.982 | locus YNL322C, strain KRE1, stronger effect = lower value 1.05 | locus YNR049C, strain mso1, stronger effect = lower value 1.03 | locus YNR052C, strain pop2, stronger effect = lower value 0.955 | locus YOL006C, strain TOP1, stronger effect = lower value 0.968 | locus YOL012C, strain htz1 1.55 | locus YOL147C, strain pex11, stronger effect = lower value 1.03 | locus YOR061W, strain CKA2, stronger effect = lower value 1.04 | locus YOR069W, strain VPS5, stronger effect = lower value 1.05 | locus YOR070C, strain gyp1, stronger effect = lower value 1.01 | locus YOR080W, strain dia2, stronger effect = lower value 1 | locus YOR083W, strain WHI5, stronger effect = lower value 0.922 | locus YOR106W, strain vam3, stronger effect = lower value 0.925 | locus YOR136W, strain idh2, stronger effect = lower value 1.01 | locus YOR144C, strain elg1, stronger effect = lower value 1.02 | locus YOR231W, strain MKK1, stronger effect = lower value 0.966 | locus YOR265W, strain rbl2, stronger effect = lower value 1 | locus YOR270C, strain vph1, stronger effect = lower value 0.918 | locus YOR290C, strain snf2, stronger effect = lower value 0.989 | locus YOR316C, strain cot1, stronger effect = lower value 1.03 | locus YPL051W, strain arl3, stronger effect = lower value 1.02 | locus YPL055C, strain LGE1, stronger effect = lower value 1.06 | locus YPL078C, strain atp4, stronger effect = lower value 1.02 | locus YPL106C, strain sse1, stronger effect = lower value 1.13 | locus YPL240C, strain hsp82, stronger effect = lower value 1.01 | locus YPL256C, strain CLN2, stronger effect = lower value 1.05 | locus YPR119W, strain clb2, stronger effect = lower value 1.03 | locus YPR141C, strain kar3, stronger effect = lower value 1.05 | locus YPR163C, strain tif3, stronger effect = lower value 1.03 | locus YPR167C, strain met16, stronger effect = lower value 1.02 | strain wtn01, stronger effect = lower value 0.966
active: locus YGL078C, strain dbp3, stronger effect = lower value 0.907 | locus YGL173C, strain kem1, stronger effect = lower value 0.876 | locus YKL009W, strain mrt4, stronger effect = lower value 0.864 | locus YKL068W, stronger effect = lower value 1.08 [resistant] | locus YKL085W, strain MDH1 (second series), stronger effect = lower value 1.07 [resistant] | locus YKL085W, strain MDH1, stronger effect = lower value 1.07 [resistant] | locus YMR125W, strain sto1, stronger effect = lower value 1.12 [resistant] | locus YOR001W, strain rrp6, stronger effect = lower value 0.886 | locus YOR184W, strain ser1, stronger effect = lower value 0.857
